# Measurements as given in ChEMBL document CHEMBL4513216, “Probing the Open Global Health Chemical Diversity Library for Multistage-Active Starting Points for Next-Generation Antimalarials” (ACS Infect Dis, 2020).
# Screen size: about 69,000 compounds; about 8,600 (12%) showed an effect of 50% or more. This is one part of a sample in which strong results are shown more often than they occur.
# System: Plasmodium berghei
# Assay: Screen against P. berghei liver stage (PbLuc), transformed with Luciferase, at 10uM
# Type: functional, HepG2
# Conditions: tested at 10 uM
row,Structure (SMILES),INHIBITION
1,COc1cccc(CC(=O)NC2CCCc3cn[nH]c32)c1 (centres undefined),33.4%
2,CC(C)(CN1CCC(Cc2cccc(C(=O)O)c2)C1)N1CCOCC1 (centres undefined),1.71%
3,CC(C)CCC(=O)N1CC[C@@H]2[C@H](CC1)N(S(C)(=O)=O)CCS2(=O)=O,-31.9%
4,CN(C)C(=O)N[C@H]1CN(C2CCOCC2)[C@@H]2CCCO[C@H]12,43.8%
5,CC1(C)CN(C(=O)CC2CCS(=O)(=O)CC2)C[C@]1(C)O,34.4%
6,CC1COCCN1C(=O)Cc1cc(Cl)c2c(c1)OCCO2 (centres undefined),26.8%
7,N[C@H]1CN(C(=O)c2ccccc2Oc2ccccc2)C[C@@H]1C1CC1,31.2%
8,CN1CCCC1c1cccc(Cc2ccc(F)cc2)n1 (centres undefined),100%
9,COc1cccc(CC(=O)NCCc2nnc3n2CCCCC3)c1,-11.3%
10,Cc1cnc(N2CCCn3c(nnc3Cn3cccn3)C2)nc1,16.9%
11,Cc1nnc(N2CCCC3(CN(c4cccc(F)c4)CCO3)C2)o1 (centres undefined),33%
12,Cc1cc(C(=O)N2CCN(c3nc4c(C(C)C)cccc4s3)CC2)no1,90.4%
13,CCc1nnc2n1CCN(C(=O)c1ccc(-c3ccco3)[nH]c1=O)C2,-19.6%
14,CN1C(=O)C2(CCN(S(C)(=O)=O)CC2)c2cc(F)ccc21,17.7%
15,COC(=O)C(C)(C)NC(=O)C1CC(=O)N(C)C1 (centres undefined),35.1%
16,Cc1nc(C2CCCN2C(=O)CCc2ccc(F)cc2)ncc1C(N)=O (centres undefined),43.6%
17,CN(Cc1ccco1)[C@@H]1CN(C(=O)C2CCOCC2)C[C@@H]2CCCO[C@@H]21,37.1%
18,C/C=C(\C)CN1C[C@H](NC(=O)c2cnc(O)cn2)C[C@H]1C(=O)NCC,-7.17%
19,Cc1ccc(NC2CCN(C(=O)COCC(F)(F)F)CC2)nn1,53%
20,CCS(=O)(=O)N1CCc2c(cccc2NC(=O)NCCO)C1,50.8%
21,c1ccc(-c2cc(CN3CCCC(Cn4cncn4)C3)on2)cc1 (centres undefined),11.6%
22,Cc1ccc(C(=O)N2CCC3(CCCC3)CC2)c(=O)[nH]1,37.1%

row,Structure (SMILES),INHIBITION
1,Cc1nocc1C(=O)N1CCOC2(COCCN(CC3CC3)C2)C1 (centres undefined),1.7%
2,CC(C)c1nn(C)cc1CNCc1ccnc(N(C)C)c1,23.7%
3,O=C(CN1C(=O)CCC1=O)NCC1(O)CCc2ccccc21 (centres undefined),5.58%
4,COC(=O)C(C)(C)NC(=O)C1CC(=O)N(C2CCCC2)C1 (centres undefined),20.1%
5,CC(C)CS(=O)(=O)CC(=O)NC(C)c1nnc2n1CCC2 (centres undefined),31.3%
6,Cc1cc(Cn2c(=O)c3c(C(F)(F)F)cc(C)nc3n2C)on1,4.81%
7,CCS(=O)(=O)CCN1CCC(N(C)Cc2noc(C(C)C)n2)C1 (centres undefined),21.2%
8,O=C(c1ccnnc1)N1C[C@@H]2COC[C@]2(COCC2CC2)C1,46.2%
9,CCOC1CC2(CCN(Cc3nccn3C)CC2)C1,-11.6%
10,CC(NCc1cccs1)c1ccc(OCc2nccn2C)cc1 (centres undefined),63.8%
11,Cc1nc(CN2CCCC(CCc3ccc(F)c(F)c3)C2)c[nH]1 (centres undefined),55.7%
12,COc1ccccc1C(=O)N1CC(=O)N(Cc2ccco2)CC(O)C1 (centres undefined),26.8%
13,NC(=O)c1cncc(Oc2cccc(CN3CCCC3)c2Cl)n1,24.4%
14,O=S(=O)(c1cccs1)N1CCCn2nnc(CN3CCCCC3)c2C1,23.2%
15,Fc1cnc(N2CCN3C[C@H](Oc4cccnc4)C[C@H]3C2)nc1,82.2%
16,Cn1cc(CN2C[C@@H]3COC[C@]3(COc3ccc(C#N)cn3)C2)cn1,-43.2%
17,CCC(C)NC(=O)c1ccn(COc2ccccc2Cl)n1 (centres undefined),34.2%
18,CCN(CC)c1nc(Nc2cccc(C(=O)O)c2)nc2ccccc12,5.18%
19,O=C(NC1CC1)[C@@H]1CCO[C@@H]2CCN(CC3CCC3)C[C@H]21,61.1%
20,O=C([C@@H]1CCO[C@@H]2CCN(CC3CC3)C[C@H]21)N1CCCC1,57.5%
21,CN1CC(C(=O)NCCc2ccc(F)c(Br)c2)CC1=O (centres undefined),-50.6%
22,CCN(CC)C(=O)[C@@H]1C[C@@H](NC(=O)c2ccn(C(C)(C)C)c2)CN1C,51.3%

row,Structure (SMILES),INHIBITION
1,CCSCCC(=O)NCCn1nc2ccccn2c1=O,37.7%
2,CCn1cc(CN2CCCN(C(=O)c3cccc(C#N)c3)CC2)cn1,-73.1%
3,COc1ccc(NC(=O)N(C)Cc2ccsc2)cn1,17.4%
4,Cc1c(Br)cnn1CC(=O)Nc1ccon1,34.2%
5,COc1ccccc1C1CCN(C(=O)CN2C(=O)OC(C)(C)C2=O)CC1,-140%
6,Cc1ccc(CN2CC(C(=O)NCC3CC3)C3(CCOCC3)C2)s1 (centres undefined),-18.5%
7,N#Cc1ccc(N2CCC3(CCC(=O)N3CCN3CCCC3)CC2)nc1,68.4%
8,CCn1ncc2[nH]c(-c3cc(OC)c(OC)cc3OC)nc21,26.5%
9,Cc1nnc([C@@]23CCO[C@@H]2CCN(Cc2nccs2)C3)o1,37.6%
10,CCn1cc(CN2CCCN(C(=O)c3c(C)oc(C)c3C)CC2)cn1,15.6%
11,O=C1CCNC(=O)N1CC(=O)N1CCC1c1ccc(F)cc1 (centres undefined),-14.5%
12,c1ccc(NC[C@@H]2CCC[C@@H]3CN(Cc4cccnc4)C[C@@H]32)nc1,32.2%
13,CN(C(=O)Nc1cccnc1)C1CCN(c2ccc(Cl)cc2)CC1,60.4%
14,CCN(Cc1ccc(N(C)C)cc1)S(=O)(=O)c1cc(Br)ccc1OC,7.65%
15,CN(C)C(=O)NCC(=O)N1CCCC2(CCC(=O)N(CC3CC3)C2)C1 (centres undefined),24.9%
16,Cc1nc(CN(C)S(=O)(=O)c2ccccc2Br)no1,58.1%
17,CC(Cn1ccnc1)NC(=O)NCc1ccc2c(c1)OCCO2 (centres undefined),-9.76%
18,CN(C)Cc1cnn(-c2ccccc2C(=O)N(C)Cc2ccccc2)c1,-52.6%
19,Cc1nc(NCC(O)CN2CCCCCC2)c2c(C)nn(C)c2n1 (centres undefined),-30.3%
20,FC(F)(F)c1cccc(OC2CCN(Cc3c[nH]cn3)CC2)c1,88%
